Screens: PubChem BioAssay, National Center for Advancing Translational Sciences (NCATS)
Shown are actives, neighbours in structure and some others; about 19% of the full set was active somewhere.
SW480 rereplic: DNA re-replication induction in SW480 cells | SW480 DNA re-replication, Hoechst DNA content imaging, 48 h | Potency, µM (doses to about 46.1 µM), hits mostly activators | 340,000 tested, 1.8% active; also: nearly all actives have a fitted effect of over 55% in size
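250 cells/well; 23 nL cpd via pin tool; 48 hr, 37 C, 5% CO2; Hoechst 40 min; imager read of total nuclear intensity, ex 405/em 500-530 nm.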
MCF10A rerep: DNA re-replication induction in MCF 10a cells | MCF 10A DNA re-replication, Hoechst nuclear intensity, 48 h | Potency, µM (highest dose often 46.1 µM), actives largely listed as activators | 350,000 tested, 2.9% active; also: nearly all actives have a fitted effect of over 50% in size
Chronic BCR inh: inhibitors of chronic active B-cell receptor signaling; ABC-DLBCL IkBa-CBG/CBR reporter, luminescence ratio, 4 h; Potency, µM (series often up to 46.1 µM), usual class: inhibitors; 340,000 tested, 0.05% active; active = well fitted inhibition curve with a large enough effect in the signal ratio, with a control signal flat, not every such curve was filed as active; inconclusive = small, poorly fitted or top-dose-only effect, or effect the other way, or a change in a side signal; the % refers to the signal ratio
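Doxycycline induced both beetle luciferases in TMD8 lymphoma cells; IKK-driven degradation limits the IkappaBalpha-fused green signal, while red luminescence normalises for cell number and nonspecific effects. Compounds tested up to 46 uM, 4 hrs.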
DT40 TDP1 no CPT: qHTS for Inhibitors of human tyrosyl-DNA phosphodiesterase 1 (TDP1): qHTS in cells in absence of CPT; DT40 Tdp1-/- hTDP1 cells, no CPT, ATP luminescence, 48 h; Potency, µM (doses to about 46.2 µM), actives largely listed as inhibitors; 420,000 tested, 15% active; AID 686978, 2013; also: nearly all actives have a fitted effect of over 55% in size
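Stably hTDP1-transfected Tdp1-null chicken DT40 cells were treated with library compounds minus camptothecin and grown for at least 48 hr at 37 °C, after which cellular ATP was quantified by luminescence.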
TDP1 cell CPT: growth inhibition of DT40 Tdp1-/-;hTDP1 cells with camptothecin (screen for TDP1 inhibitors); chicken DT40 Tdp1-/-;hTDP1 cells + 20 nM CPT, ATP luminescence, 48 h; Potency, µM (top dose mostly 46.2 µM), actives largely listed as inhibitors; 420,000 tested, 12% active; AID 686979; also: nearly all actives have a fitted effect of over 55% in size
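Chicken DT40 Tdp1-/- cells stably complemented with human TDP1 were seeded at 400 cells/well in medium containing 20 nM camptothecin, exposed to pin-transferred compounds, and grown at 37 °C for at least 48 hr. Viability was read as ATP luminescence.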
IL-1B inflam inh: blocks inflammasome-driven IL-1 beta release. THP-1 LPS/ATP IL-1B secretion, AlphaLISA, 16 h; hits give low values. activity change, % at 57.5 µM. 360,000 tested, 4.7% active; in the data active = activity change below about -50%; inconclusive = mostly about -30% to -49%
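Secreted IL-1B measured by AlphaLISA bead assay after 16 h compound exposure of THP-1 cells; compounds (final up to 57.5 uM) added 1 h before LPS (250 ng/mL) and ATP (1.25 mM) stimulation; lower signal means less secretion.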
Large screens that a line does not name were inactive. Unless noted, calls follow the shape of the dose curve; as a rule, active = well fitted curve in the direction sought with a large enough effect; inconclusive = small, poorly fitted or top-dose-only effect, or another doubt; inactive = no such curve, though single readings can be large; an effect the other way counts as inactive or inconclusive.

CC(=O)N1CCN(c2csc3ccc(F)cc3c2=O)CC1	none (no result: SW480 rereplic, MCF10A rerep, Chronic BCR inh, IL-1B inflam inh)
O=C(Nc1nnc([C@@H]2C[C@H](O)[C@@H](CO)O2)s1)Nc1ccccc1C(F)(F)F	none (no result: SW480 rereplic, MCF10A rerep, Chronic BCR inh)
COc1ccc(NC(=O)N(C)C[C@H]2OCc3cn(nn3)CCCC(=O)N([C@@H](C)CO)C[C@@H]2C)cc1	none (no result: SW480 rereplic, MCF10A rerep, Chronic BCR inh)
Cc1ccc(C)c(S(=O)(=O)N2CCN(C(=O)Cc3ccccc3)CC2)c1	DT40 TDP1 no CPT inconclusive
COc1ccc2c(c1)[C@@H]1[C@H](CO2)[C@H](c2ccccc2)[C@]2(C)C(=O)NCC(=O)N12	none
CC(C)N(C)c1ncnc2c1ncn2[C@H]1CN(Cc2cccs2)C[C@@H](CO)O1	DT40 TDP1 no CPT inconclusive, TDP1 cell CPT inconclusive (no result: SW480 rereplic, MCF10A rerep, Chronic BCR inh)
CCCc1cc(=O)[nH]c(Nc2cc(Cl)cc(Cl)c2)n1	DT40 TDP1 no CPT 16.4µM, TDP1 cell CPT 14.6µM (no result: SW480 rereplic, MCF10A rerep, Chronic BCR inh, IL-1B inflam inh)
CCOc1ccc(NS(=O)(=O)c2cccc(C(=O)N3CCN(C/C=C/c4ccccc4)CC3)c2)cc1	MCF10A rerep inconclusive, DT40 TDP1 no CPT 16µM, TDP1 cell CPT inconclusive, IL-1B inflam inh inconclusive (no result: Chronic BCR inh)
O=C1NC(Cc2c[nH]c3ccccc23)C(=O)N1Cc1cccc2ccccc12 (centres undefined)	DT40 TDP1 no CPT inconclusive, IL-1B inflam inh -101
O=c1cc(-c2ccccc2)oc2ccc(Cl)cc12	none (no result: Chronic BCR inh)
COC(=O)C1=C(C)NC2=C(C(=O)c3ccccc32)C1c1cccc(OC)c1 (centres undefined)	MCF10A rerep inconclusive
CCCCN(Cc1ccccc1)S(=O)(=O)c1cc2c(cc1Br)CC(C)N2C(C)=O (centres undefined)	SW480 rereplic inconclusive, MCF10A rerep inconclusive, DT40 TDP1 no CPT 18µM, TDP1 cell CPT 18µM (no result: Chronic BCR inh)
Cc1ccc(CN2C[C@H](Sc3ccccn3)C[C@H]2C(=O)Nc2ccc3sc(C)nc3c2)s1	none (no result: SW480 rereplic, MCF10A rerep, Chronic BCR inh, IL-1B inflam inh)
O=C1c2cccc3cccc(c23)C(=O)N1CCN1CCN(CC(O)COc2ccc3ccccc3c2)CC1 (centres undefined)	SW480 rereplic inconclusive, MCF10A rerep inconclusive, Chronic BCR inh inconclusive, DT40 TDP1 no CPT 10µM, TDP1 cell CPT 18µM
CN(CC(=O)Nc1ccc(Cl)c(C(F)(F)F)c1)C(=O)Cc1ccsc1	DT40 TDP1 no CPT 16.4µM, TDP1 cell CPT 16.4µM, IL-1B inflam inh -89.1
Cc1cc2cc(CN(Cc3nnnn3C3CCCCC3)CC3CCCO3)c(=O)[nH]c2cc1C (centres undefined)	MCF10A rerep inconclusive, DT40 TDP1 no CPT inconclusive, TDP1 cell CPT inconclusive, IL-1B inflam inh -66
CCOc1ccccc1C(=O)Nc1ccc(S(=O)(=O)N2CCN(C)CC2)cc1	MCF10A rerep inconclusive, TDP1 cell CPT inconclusive
C=CCn1c(=O)c2c(nc(-c3ccccc3)n2C)n(C)c1=O	none (no result: SW480 rereplic, MCF10A rerep, Chronic BCR inh, IL-1B inflam inh)
O=C(Nc1ccc(Nc2ccccc2)cc1)c1ccc(Cl)c([N+](=O)[O-])c1	Chronic BCR inh inconclusive, DT40 TDP1 no CPT 10.3µM, TDP1 cell CPT 13µM
CCOC(=O)c1[nH]c2cc3c(cc2c1NC(=O)CN1CCC(C)CC1)OCO3	DT40 TDP1 no CPT 11µM, TDP1 cell CPT 18µM
CN(c1ccccc1)S(=O)(=O)c1cccc(NC(=O)CCNC(=O)c2ccc([N+](=O)[O-])cc2)c1	SW480 rereplic inconclusive, Chronic BCR inh inconclusive, DT40 TDP1 no CPT inconclusive, TDP1 cell CPT inconclusive, IL-1B inflam inh inconclusive
Cc1nc(N2CCN(c3ccccn3)CC2)c2c(C)c(C(=O)Nc3ccc(F)cc3Cl)sc2n1	SW480 rereplic inconclusive, MCF10A rerep 16µM, DT40 TDP1 no CPT 21µM, TDP1 cell CPT 23µM, IL-1B inflam inh inconclusive
COc1ccc2c(c1)[C@H]1[C@H](CO2)[C@H](c2ccccc2)[C@]2(C)C(=O)Nc3ccc(Cl)cc3C(=O)N12	SW480 rereplic inconclusive, DT40 TDP1 no CPT inconclusive, TDP1 cell CPT 18µM, IL-1B inflam inh -54 (no result: Chronic BCR inh)
O=C(NCc1cccnc1)c1cnn(-c2nccc(-c3cccs3)n2)c1C1CC1	DT40 TDP1 no CPT inconclusive (no result: SW480 rereplic, MCF10A rerep, Chronic BCR inh, IL-1B inflam inh)
COc1ccc(C(CNC(=O)CCNS(=O)(=O)c2ccc(Br)cc2)N2CCCC2)cc1 (centres undefined)	DT40 TDP1 no CPT inconclusive, TDP1 cell CPT inconclusive
